Sampled rows, rich in hits. Any-hit rate of the full collection: about 3.2%.
CHT block – human CHT choline transport inhibition | AID 488975 | CHT-expressing cells, membrane potential dye, choline response; hits give low values | B-score at 10 µM | Q9GZV3 | 310,000 compounds, 0.86% hits;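 active = B-score over 3 SD under the library average, and starting fluorescence ratio not unusually high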;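 also: choline stimulus applied at its EC90 after an EC20 pre-addition; B-score computed on integrated fluorescence ratio after choline addition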
CHT allo act – allosteric activators of human choline transporter CHT; CHT-expressing cells, membrane potential dye, choline EC20; hits give high values; LV-AA mutant CHT in HEK293 cells; 310,000 compounds, 0.49% hits; AID 488977; B-score at 10 µM;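 active = initial fluorescence not abnormally high and integrated response B-score, plate-corrected, over 3 SD above library mean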
Rce1 inh – blocks yeast Ras-converting enzyme; yeast membranes, quenched prenylated peptide cleavage fluorescence; calls only; 290,000 compounds, 0.27% hits; AID 2563;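 active = fall in fluorescence gain of 50% or more versus controls, with final raw signal at or below 3038400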
TMEM16A inh – blocks the mouse calcium-activated chloride channel TMEM16A; Q8BHY3; HEK293 TMEM16A/YFP iodide influx fluorescence, ionomycin; 310,000 compounds, 1.2% hits; normalized B-score (activity score, 25-100; higher = stronger inhibition) at 10 µM; AID 588511;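 active = ratio plate-corrected score three or more library SD toward inhibition, starting fluorescence score within five deviations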;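 also: score derived from kinetic fluorescence span divided by baseline fluorescence per well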
Target sequence (Q8BHY3 whole entry, looked up): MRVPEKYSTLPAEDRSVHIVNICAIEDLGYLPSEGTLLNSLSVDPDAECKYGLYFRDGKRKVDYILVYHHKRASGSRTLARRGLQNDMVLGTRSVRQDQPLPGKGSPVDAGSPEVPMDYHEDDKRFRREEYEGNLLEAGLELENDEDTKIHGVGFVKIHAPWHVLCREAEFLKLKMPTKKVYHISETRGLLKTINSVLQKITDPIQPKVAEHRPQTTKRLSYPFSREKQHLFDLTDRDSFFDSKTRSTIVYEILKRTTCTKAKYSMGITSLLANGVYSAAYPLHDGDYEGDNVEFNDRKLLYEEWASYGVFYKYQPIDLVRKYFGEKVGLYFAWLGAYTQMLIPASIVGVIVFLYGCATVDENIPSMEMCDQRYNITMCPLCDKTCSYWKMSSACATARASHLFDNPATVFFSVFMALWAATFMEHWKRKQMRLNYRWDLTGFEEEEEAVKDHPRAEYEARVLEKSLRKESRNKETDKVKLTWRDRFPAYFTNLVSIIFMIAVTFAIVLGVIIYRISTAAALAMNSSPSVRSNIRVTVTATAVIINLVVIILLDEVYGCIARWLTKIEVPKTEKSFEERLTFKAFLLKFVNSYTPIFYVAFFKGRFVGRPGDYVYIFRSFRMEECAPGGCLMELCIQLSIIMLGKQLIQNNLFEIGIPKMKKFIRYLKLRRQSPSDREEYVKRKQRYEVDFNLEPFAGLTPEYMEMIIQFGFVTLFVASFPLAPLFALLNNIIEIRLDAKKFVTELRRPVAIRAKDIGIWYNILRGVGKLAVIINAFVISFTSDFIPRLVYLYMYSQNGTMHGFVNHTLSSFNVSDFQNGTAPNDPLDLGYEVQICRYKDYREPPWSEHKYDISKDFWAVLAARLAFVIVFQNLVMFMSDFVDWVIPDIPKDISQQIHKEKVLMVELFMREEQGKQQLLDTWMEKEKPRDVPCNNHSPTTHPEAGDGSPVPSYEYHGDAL
ANO1 activ – mouse TMEM16A channel activation, primary screen; HEK293 TMEM16A/YFP-H148Q/I152L, iodide quench fluorescence; hits give low values; 340,000 compounds, 0.3% hits; B-score at 10 µM; AID 623877;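 active = fluorescence-ratio B-score plate-corrected deviation score at least 3 library SD below zero, with starting fluorescence score within 5 deviations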;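 also: channel opened by trigger with iodide after compound preincubation; score built on the fluorescence ratio of max minus min over baseline; more negative score means more quench and so TMEM16A activation or potentiation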
Kir21 inh – inhibitors of mouse Kir2.1 inward-rectifier potassium channel; HEK293-Kir2.1, FluxOR thallium flux fluorescence; hits give low values; B-score at 10 µM; 310,000 compounds, 0.85% hits; AID 1672;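 active = fluorescence ratio B-score at or below minus 3 SD of library scores, with starting-brightness B-score within 2 SD, cut at about -4.2 in these data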;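 also: channel flux triggered by added potassium and thallium sulfate stimulus; B-score of peak minus minimum fluorescence over baseline after thallium stimulus; more negative B-score means stronger Kir2.1 block with less thallium influx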
CHT inh conf – human CHT inhibition, confirmatory screen | AID 493221 | CHT activity remaining % of control (hits give low values), % at 10 µM | 2,400 compounds, 70% hits | shares compounds with CHT block | CHT-expressing cells, choline membrane potential dye; LV-to-AA substituted CHT, HEK293 cells;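 active = choline transporter activity left, mean of duplicates at 10 µM, below buffer-only control mean minus 3 SD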;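 also: depolarization triggered by choline at its EC90 following an EC20 pre-addition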
HEK293 CHT ctr – activity in parental HEK293 cells lacking CHT. membrane potential ratio readout (active if shifted either direction beyond buffer ±3SD; no single direction) at 10 µM. membrane potential dye, choline response; active = decrease or increase beyond buffer ±3SD. AID 493222. shares compounds with CHT block. 2,400 compounds, 4% hits;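 also: parental cells lack the transporter so any hit is non-specific; ratio is peak minus trough fluorescence over baseline after EC90 choline challenge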
Large screens that a line does not name were inactive (follow-up assays come after a bar, where shown).

CCOC(=O)c1nc(NCc2ccccc2F)c2ccccc2n1	none
CC(C)N1CCc2c(sc(NC(=S)NC(=O)c3ccccc3)c2C#N)C1	none (no result: Rce1 inh)
CC(C)(C)C(=O)Nc1ccccc1C(=O)NCc1cccnc1	none
COc1cccc(OC)c1OCCCCCc1c(C)n[nH]c1C	CHT block -6.54, Kir21 inh -4.46 | CHT inh conf 45.2% | HEK293 CHT ctr inactive
Cc1cccc(C2c3[nH]c4ccccc4c3CCN2C(=O)c2cc3c([nH]c2=O)CCCC3)n1 (configuration not stated)	CHT block -9.56 | CHT inh conf 9.3% | HEK293 CHT ctr inactive
N#CCCn1nc(-c2ccccc2)cc1Nc1ccccc1NC(=O)C(F)(F)F	none
Cc1ccc(NC(=O)CNC(=O)c2cccc(Cl)c2)nc1	CHT block -6.19 | CHT inh conf 26.0% | HEK293 CHT ctr inactive
O=C(c1ccco1)N1CCN(C(=O)c2cc3sccc3n2Cc2ccccc2)CC1	CHT block -5.88 | CHT inh conf inactive | HEK293 CHT ctr inactive
O=C(COc1ccccc1Cl)Nc1nnc(S(=O)(=O)N2CCCC2)s1	none
O=C(Nc1ccccc1)c1ccc(=O)n(Cc2ccc(F)c(F)c2)c1	CHT block -6.39 | CHT inh conf inactive | HEK293 CHT ctr inactive
CCOC(=O)c1sc(NC(=O)COC(=O)CNC(=O)C2CCCCC2)c(C(=O)OCC)c1C	none
O=C(Nc1cc([N+](=O)[O-])ccc1O)c1cccc([N+](=O)[O-])c1	CHT block -5.43 | CHT inh conf 10.1% | HEK293 CHT ctr inactive
O=C(OC1CCOC1=O)c1ccc(Cl)c(S(=O)(=O)N2CCOCC2)c1 (configuration not stated)	none (no result: CHT block, CHT allo act, Rce1 inh, TMEM16A inh, Kir21 inh)
Cc1ccc(S(=O)(=O)N2CCN(C(=O)COC(=O)COc3ccc(Cl)cc3C)CC2)c(C)c1	none (no result: CHT block, CHT allo act, Rce1 inh, TMEM16A inh, Kir21 inh)
COc1ccccc1N=NC1=C(O)CC(C)(C)CC1=O	CHT block -5.51 (no result: Rce1 inh) | CHT inh conf inactive | HEK293 CHT ctr inactive
CCOC(=O)N1CCN(C(=O)c2ccc3nc(N4CCC(C)CC4)sc3c2)CC1	CHT block -7.2 | CHT inh conf 69.3% | HEK293 CHT ctr inactive
Cc1cccc(NC(=O)c2ccccc2O)c1C	CHT block -6.36, TMEM16A inh 25 | CHT inh conf 68.8% | HEK293 CHT ctr inactive
Cc1sc2ncn3ncnc3c2c1C	none
COc1ccc(N(Cc2nnc3n2CCCCC3)C(=O)Nc2ccccc2)cc1	none
CC(=O)c1ccc(N2CCN(C(=O)Nc3ccc(F)cc3)CC2)cc1	none
Cc1ccc(S(=O)(=O)/N=C2\C=C(Nc3cccc(C(=O)O)c3)C(=O)c3ccccc32)cc1	CHT block -5.91, TMEM16A inh 25 | CHT inh conf 41.1% | HEK293 CHT ctr 2.51
Cc1cnc(C)c(N2CCN(Cc3nc(-c4cccc(F)c4F)oc3C)CC2)n1	CHT block -7.21 | CHT inh conf 28.6% | HEK293 CHT ctr inactive
CC1=CCC(C(=O)O)C(C(=O)O)C1 (configuration not stated)	none
CCc1nc(NCc2ccccn2)c2oc3ccccc3c2n1	none | CHT inh conf 56.3% | HEK293 CHT ctr inactive
COC(=O)CSc1[nH]c2ccc(F)cc2c1[N+](=O)[O-]	CHT block -7.21 | CHT inh conf 15.0% | HEK293 CHT ctr inactive
COCC(=O)N(C)c1nnc(-c2cnccn2)s1	none
Brc1ccc([C@H]2CN3CCSC3=N2)cc1	none
CCOc1ccc(OCC)c(NS(=O)(=O)c2ccc3c(c2)n(C)c(=O)c(=O)n3C)c1	none
CCOC(=O)c1c(-n2cnnn2)sc2c1CCCC2	none
Cc1cc(C)cc(C(=O)NCC(=O)OCC(=O)Nc2cccnc2Cl)c1	none
CC1CCCN(Cc2ccc(OCc3ccccc3)cc2)C1 (configuration not stated)	none
CCCCNc1c(-c2ccc(OC)c(SC3CCCCC3)c2)nc2cnccn12	none
COc1ccc(/C(O)=C2/C(=O)C(=O)N(c3ncccn3)C2c2ccc(F)cc2)cc1 (configuration not stated)	none
Nc1ncnc2c1ncn2C1OC(CO)C(O)C1O (configuration not stated)	CHT block -10.1 | CHT inh conf 37.0% | HEK293 CHT ctr inactive
O=S(=O)(CCc1ccccc1)CS(=O)(=O)CCc1ccccc1	none (no result: CHT block, CHT allo act, Rce1 inh, TMEM16A inh, Kir21 inh)
O=c1c2cc(Br)ccc2nc(-c2ccc([N+](=O)[O-])cc2)n1O	CHT block -6.3 (no result: Rce1 inh) | CHT inh conf 38% | HEK293 CHT ctr inactive
O=C(O)C1C=Cc2ccccc2N1C(=O)c1ccccc1 (stereo not drawn) (tested in a mixture with another compound)	none (no result: CHT block, CHT allo act, Rce1 inh, TMEM16A inh, Kir21 inh)
c1ccc2c(c1)CCCN2Cc1nnnn1CC1CCCO1 (configuration not stated)	none
O=C(NNc1nc(-c2ccccc2)cs1)c1ccc(F)cc1	CHT block -5.21 | CHT inh conf 71.5% | HEK293 CHT ctr inactive
CN(C)C(=O)c1ccccc1Sc1ccc(Cl)cc1Cl	CHT block -4.95 | CHT inh conf inactive | HEK293 CHT ctr inactive
Cc1ccc2[nH]c3c(c2c1)CN(C(=O)CN1CCN(Cc2ccc4c(c2)OCO4)CC1)CC3	CHT block -5.63 | CHT inh conf 38.0% | HEK293 CHT ctr inactive
CC12CC(NC(=O)N1c1cccc(C(=O)N3CCCCC3)c1)c1ccccc1O2 (configuration not stated)	none
COc1cc(C(=O)Nc2nc(-c3ccc(C)cc3)cs2)ccc1OCC(=O)N1CCOCC1	none
Cc1[nH]n(-c2ccc(Cl)cc2)c(=O)c1C(=O)c1ccccc1	CHT block -11 | CHT inh conf inactive | HEK293 CHT ctr inactive
O=C(NCc1ccccc1)c1ccc(Cl)cc1	none (no result: ANO1 activ)
CCOc1cc(CNc2ccc(Br)cc2)cc(Br)c1OCC(=O)NC(C)(C)C	none
CCN(CC)C(=O)c1ccc(COc2ccccc2Br)o1	CHT block -8.15 | CHT inh conf 57.7% | HEK293 CHT ctr inactive
O=C(c1cc2c([nH]c1=O)CCCC2)N1CCc2c([nH]c3ccccc23)C1c1ccccc1F (configuration not stated)	CHT block -11.6 | CHT inh conf 29.6% | HEK293 CHT ctr inactive
CCCCc1c(O)c2ccccc2n(CCCC)c1=O	none
